Source: PubChem BioAssay (National Center for Advancing Translational Sciences (NCATS))
A selection: hits, their analogues and other compounds. The true share with any hit is near 8.1%.
KB-V1 cytotox – KB-V1 MDR subline cytotoxicity; KB-V1 MDR cells viability, CellTiter-Glo, 72 h; Potency, µM (doses to about 46.1 µM), most hits filed as cytotoxic; 400,000 compounds, 3.4% hits; AID 1347076; note: nearly all actives have a fitted effect of over 60% in size
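KB-V1 MDR subline cells in DMEM (phenol-red free, 10% FBS) exposed to compounds in qHTS concentration series for 72 h at 37 degrees C. Viability read by CellTiter-Glo luminescence; concentration-effect curves fitted after normalization and correction.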
MCF10A rerep – inducers of DNA re-replication in MCF 10A breast cells. MCF 10A DNA re-replication, Hoechst nuclear intensity, 48 h. Potency, µM (series often up to 46.1 µM), most hits filed as activators. 350,000 compounds, 2.9% hits. AID 624296; note: nearly all actives have a fitted effect of over 50% in size
SW480 rerep – inducers of DNA re-replication in SW480 colon cancer cells; SW480 DNA re-replication, Hoechst DNA content imaging, 48 h; Potency, µM (doses to about 46.1 µM), hits mostly activators; 340,000 compounds, 1.8% hits; AID 624297; note: nearly all actives have a fitted effect of over 55% in size
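SW480 cells exposed to compounds for 48 hr at 37 C, 5% CO2, then Hoechst-stained 40 min. Nuclear DNA content imaged by fluorescence scanning (405 nm excitation, 500-530 nm emission); re-replication scored as increased high-intensity nuclei.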
ELG1 DNA repair – ELG1-dependent DNA repair inhibition. HEK293T ELG1-luciferase reporter, luminescence, 16 h; DNA damage induced by 5-fluorouridine. Potency, µM (doses to about 46.1 µM), usual class: inhibitors. 330,000 compounds, 2.3% hits; note: nearly all actives have a fitted effect of over 55% in size
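Quantitative HTS, concentration-response format. 2,000 cells/well co-treated with 5-fluorouridine and compound, 16 hr in 5% CO2 at 37 °C; ONE-Glo luminescence read after 30 min.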
KB-3-1 tox – kills parental KB-3-1 adenocarcinoma cells | KB-3-1 viability, CellTiter-Glo ATP luminescence, 72 h | Potency, µM (highest dose often 46.1 µM), usual class: cytotoxic | 400,000 compounds, 1.4% hits | AID 1347075; note: nearly all actives have a fitted effect of over 60% in size
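72 h, 37 °C compound treatment of KB-3-1 parental cells; CellTiter-Glo added, 10 min, luminescence read. Data corrected against DMSO-only plates and normalized before curve fitting.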
Large screens that a line does not name were inactive. Calls come from the whole dose curve; as a rule, active = well fitted curve in the direction sought with a large enough effect; inconclusive = small, poorly fitted or top-dose-only effect, or another doubt; inactive = no such curve, though single readings can be large; an effect the other way counts as inactive or inconclusive.

CC(=O)C1=C(c2ccc(Br)cc2)C(=O)c2ccccc2C1=O	KB-V1 cytotox 7.3µM, MCF10A rerep 7.3µM, SW480 rerep 8.2µM, ELG1 DNA repair 3.7µM, KB-3-1 tox inconclusive
CN(C(=S)Nc1ccc(F)cc1)C(c1ccccc1)c1ccccc1	KB-V1 cytotox inconclusive, ELG1 DNA repair inconclusive, KB-3-1 tox inconclusive
COc1cccc(/C=C2\Sc3ccc(C(=O)NCc4cccnc4)cc3N(C)C2=O)c1	MCF10A rerep inconclusive, SW480 rerep inconclusive, ELG1 DNA repair inconclusive
Cc1ccc(NC(=O)C(=O)NCC(c2cccnc2)N2CCN(Cc3ccccc3)CC2)cc1Cl (stereo unspecified)	none (no result: MCF10A rerep, SW480 rerep, ELG1 DNA repair)
CN1CCN(NC(=O)CN2C(=O)/C(=C/c3ccccc3Cl)SC2=S)CC1	none
COC(=O)Nc1sc2c(c1C(=O)NCc1ccco1)CCCC2	none
O=CNCc1nc2ccccc2n1CCc1ccccc1	KB-V1 cytotox inconclusive, MCF10A rerep inconclusive, SW480 rerep 2.9µM
CC(C)CCCC(C)NC(=O)c1cc(S(=O)(=O)N2CCCCC2)ccc1N1CCOCC1 (stereo unspecified)	ELG1 DNA repair 11.2µM, KB-3-1 tox inconclusive
CCOC(=O)c1c(C)c(C(=O)NCCOC)c(C)n1CC	none
COc1ccc(CN(C(=O)/C=C/C(=O)c2ccc(OC)cc2O)C(C(=O)NC2CCCCC2)c2ccncc2)cc1 (stereo unspecified)	KB-V1 cytotox 2.6µM, SW480 rerep inconclusive, ELG1 DNA repair 16µM
CC1(C)CCC[C@]2(C)[C@H]3Cc4cc(O)ccc4O[C@]3(C)CC[C@@H]12	MCF10A rerep 12µM
COC(=O)c1[nH]c2c(c1C)C(=O)CC(c1cccc(OC)c1)C2 (stereo unspecified)	KB-V1 cytotox inconclusive, MCF10A rerep inconclusive, SW480 rerep 0.73µM, KB-3-1 tox inconclusive
O=C(COc1cccc(Oc2ccccc2)c1)Nc1ccc(SC(F)F)cc1	MCF10A rerep 0.73µM, SW480 rerep 7.3µM, ELG1 DNA repair inconclusive
COC(=O)c1cc(C(=O)N2CCN(c3ccccc3OC)CC2)cc([N+](=O)[O-])c1	KB-V1 cytotox 1.3µM, MCF10A rerep 1.2µM, SW480 rerep 2.1µM, KB-3-1 tox 1.2µM
Nc1nc(SCC(=O)O)c2[nH]cnc2n1	KB-3-1 tox inconclusive (no result: MCF10A rerep, SW480 rerep, ELG1 DNA repair)
Nc1ncnc2c(C3OC(CO)C(O)C3O)scc12 (stereo unspecified)	KB-V1 cytotox inconclusive, MCF10A rerep inconclusive, SW480 rerep inconclusive, KB-3-1 tox 0.1µM (no result: ELG1 DNA repair)
COc1ccc(CCC(=O)NC(C)c2ccccc2)cc1OC (stereo unspecified)	none
Cc1cccc(-n2ncc3c(Nc4c(C)cc(C)cc4C)ncnc32)c1	KB-V1 cytotox inconclusive, KB-3-1 tox 9.2µM (no result: MCF10A rerep, SW480 rerep, ELG1 DNA repair)
Cc1cc(-c2csc(NC(=O)c3ccc(S(=O)(=O)N(C)C)cc3)n2)c(C)n1-c1ccccc1	ELG1 DNA repair 9.2µM
Cc1ccnc(SCC(=O)Nc2sc3c(c2C#N)CCC(C(C)(C)C)C3)n1 (stereo unspecified)	KB-V1 cytotox 13µM, MCF10A rerep inconclusive, ELG1 DNA repair inconclusive, KB-3-1 tox inconclusive
O=C(CN1C(=O)COc2ccccc21)N(Cc1ccc2c(c1)OCO2)CC1CCCO1 (stereo unspecified)	KB-V1 cytotox 4.1µM, MCF10A rerep inconclusive
Cc1ccccc1C(=O)N1CCN(c2ccc([N+](=O)[O-])c(NCc3cccnc3)c2)CC1	KB-V1 cytotox 4.1µM, ELG1 DNA repair inconclusive
O=C(c1cc([N+](=O)[O-])ccc1N1CCCC1)N1CCCCC1	none
O=C1c2ccccc2[C@@H]2C[C@@H](O)[C@H](Nc3ccccc3-c3ccccc3)CCN12	ELG1 DNA repair inconclusive
N#Cc1c(NC(=O)CN2CCOCC2)oc(-c2ccccc2)c1-c1ccccc1	none
CCOc1cc2sc(N3CCC(C(=O)Nc4ccccc4Cl)CC3)nc2cc1Br	none (no result: MCF10A rerep, SW480 rerep, ELG1 DNA repair)
CCSc1nnc(NC(=O)C2CCN(S(=O)(=O)c3ccccc3C(F)(F)F)CC2)s1	ELG1 DNA repair 23.1µM, KB-3-1 tox inconclusive
CCN(CCS(=O)(=O)c1ccc(Cl)cc1)Cc1nc2ccccc2c(=O)[nH]1	KB-V1 cytotox 7.3µM, ELG1 DNA repair inconclusive
CCCN(C)CCCOc1cc2nc(N3CCCN(C)CC3)nc(NC3CCN(C)CC3)c2cc1OC	KB-3-1 tox inconclusive (no result: MCF10A rerep, SW480 rerep, ELG1 DNA repair)
